Laboratory results: PubChem BioAssay AID651956 (Broad Institute, 2012)
Measured potencies and affinities stand elsewhere. Records with an inconclusive call do not appear. The source made the active and inactive calls.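 Rule for the calls: active = in every test run, a fitted half-maximal concentration for signal decrease at or below twice the highest tested concentration; inconclusive = runs disagree, flat 30 to 70% decrease, or poor fit; inactive = the rest.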

Test: activation of miR-122 Renilla sensor silencing – cell-based, Huh7 psiCHECK-miR122, Renilla luciferase, cherry-picked, dose response (AID 651956);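 note: Renilla luciferase from a miR-122 sensor reporter so lower signal means miR-122 activation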
Settings: Huh7 psiCHECK-miR122 Renilla luciferase reporter, 48 h; series mostly up to 35 µM
For `COC(=O)c1cc(NS(=O)(=O)c2ccc3c(c2)CCC(=O)N3)cc(C(=O)OC)c1`, the outcome was “inactive”. In the case of `CNC(=O)C[C@H]1CC[C@H]2[C@H](COc3ccc(NC(=O)c4cccc(OC)c4)cc3C(=O)N2C)O1`, the outcome was “inactive”. In the case of `CCC(=O)N1[C@@H](CO)[C@H](c2ccccc2)[C@@H]1CN(C(C)C)S(C)(=O)=O`, the outcome was “inactive”. In the case of `CCCNC(=O)N1C[C@@H]2[C@H](c3ccccc31)[C@@H](CO)N2Cc1cc(F)ccc1F`, the outcome was “inactive”. With `O=C(COC(=O)c1ccccc1)Nc1cc(Cl)ccc1Oc1ccccc1` the outcome was “inactive”. With `CN1C(=O)c2cc(NC(=O)c3cccs3)ccc2OC[C@H]2O[C@H](CC(=O)NCCN3CCCCC3)CC[C@H]21` the outcome was “inactive”. In the case of `CC(=O)N1[C@H](CO)[C@@H](c2ccccc2)[C@H]1CN(C)C(=O)CN1CCOCC1`, the outcome was “inactive”. With `COc1ccc(N2CCc3c(C)nc4c(OC)cc(OC)cc4c32)c(OC)c1` the outcome was “inactive”. In the case of `COc1ccc(CNCCC(c2ccc(OC)cc2)c2ccccc2OC)cc1` (centres undefined), the outcome was “inactive”. With `COCC(=O)Nc1ccc2c(c1)C(=O)N(C)[C@@H]1CC[C@@H](CC(=O)NC3CCCC3)O[C@@H]1CO2` the outcome was “inactive”. For `O=C(c1ccco1)N1CCN(C2CC(=O)N(c3ccccc3)C2=O)CC1` (centres undefined), the outcome was “inactive”. For `COc1cccc(CNC(=O)C[C@@H]2CC[C@H]3[C@H](COc4ccc(NC(C)=O)cc4C(=O)N3C)O2)c1`, the outcome was “inactive”. With `COCC(=O)N1[C@H](CO)[C@@H](c2ccccc2)[C@H]1CN(C)C(=O)c1ccncc1` the outcome was “inactive”. For `CNC(=O)C[C@@H]1CC[C@@H]2[C@H](COc3ccc(NC(=O)NC(C)C)cc3C(=O)N2C)O1`, the outcome was “inactive”. In the case of `COc1ccc(C(=O)N2C[C@H]3[C@@H](c4ccccc42)[C@@H](CO)N3C(=O)Cc2ccccn2)cc1`, the outcome was “inactive”. In the case of `CCOc1cc(-c2nccc3cc(OC)c(OC)cc23)cc(OCC)c1OCC`, the outcome was “inactive”. In the case of `C/C=C/c1ccc([C@@H]2[C@H](CO)N[C@H]2CN(CC(C)C)C(=O)c2ccccn2)cc1`, the outcome was “inactive”. With `Cc1onc(-c2ccccc2)c1C(=O)NCc1ccccn1` the outcome was “inactive”. For `CNC(=O)C[C@@H]1CC[C@H]2[C@@H](COc3ccc(NC(=O)NC(C)C)cc3C(=O)N2C)O1`, the outcome was “inactive”. In the case of `COC(=O)C[C@@H]1CC[C@@H]2[C@@H](COc3ccc(NS(=O)(=O)c4ccccc4F)cc3C(=O)N2C)O1`, the outcome was “inactive”. In the case of `O=C(C1CCCCC1)N1C[C@@H]2[C@H](c3ccccc31)[C@H](CO)N2Cc1ccccc1Cl`, the outcome was “inactive”. With `CCNC(=O)C[C@@H]1CC[C@H]2[C@@H](COc3ccc(NC(=O)Nc4ccc(F)cc4)cc3C(=O)N2C)O1` the outcome was “inactive”. With `O=C(Nc1ccccc1F)N1[C@H](CO)[C@@H]2c3ccccc3NC[C@@H]21` the outcome was “inactive”. With `CCS(=O)(=O)Nc1ccc2c(c1)C(=O)N(C)[C@H]1CC[C@H](CC(=O)NCCCN3CCOCC3)O[C@H]1CO2` the outcome was “inactive”. For `CN(C)CCCNC(=O)C[C@@H]1CC[C@H]2[C@H](COc3ccc(NC(=O)c4cccc(F)c4)cc3C(=O)N2C)O1`, the outcome was “inactive”. In the case of `CCCNC(=O)C[C@@H]1CC[C@H]2[C@H](COc3ccc(NC(=O)c4ccc(C(F)(F)F)cc4)cc3C(=O)N2C)O1`, the outcome was “inactive”. With `CN1C(=O)c2cc(NC(=O)Nc3ccccc3Cl)ccc2OC[C@H]2O[C@H](CC(=O)O)CC[C@H]21` the outcome was “inactive”. In the case of `CC1(C)CC(=O)c2cnc(NC(=O)c3ccco3)nc2C1`, the outcome was “inactive”. For `CN1C(=O)c2cc(NC(=O)c3cccc(F)c3)ccc2OC[C@@H]2O[C@@H](CC(=O)NC3CCC3)CC[C@@H]21`, the outcome was “inactive”. For `C/C=C/c1ccc([C@@H]2[C@H](CO)N(Cc3ccccn3)[C@H]2CNC(=O)CC)cc1`, the outcome was “inactive”. With `O=C(Nc1ccc(F)cc1)N1C[C@@H]2[C@H](c3ccccc31)[C@H](CO)N2C(=O)Cc1ccccc1` the outcome was “inactive”. In the case of `Cc1cc(C)cc(Oc2ccc(NC(=O)C3CC=CCC3C(=O)O)cc2)c1` (centres undefined), the outcome was “inactive”. With `CC1CCN(CCc2nc3cc(NC(=O)Nc4ccccc4)ccc3n2C)CC1` the outcome was “inactive”. In the case of `COC(=O)C[C@@H]1CC[C@@H]2[C@@H](COc3ccc(NC(=O)c4cc(F)cc(F)c4)cc3C(=O)N2C)O1`, the outcome was “inactive”. For `FC(F)(F)c1cnc(N2CCCN(C(=S)Nc3ccccc3)CC2)c(Cl)c1`, the outcome was “inactive”. For `CN1C(=O)c2cc(NC(=O)c3ccc(C(F)(F)F)cc3)ccc2OC[C@@H]2O[C@@H](CC(=O)NCc3ccc4c(c3)OCO4)CC[C@H]21`, the outcome was “inactive”. For `CCCN(C[C@@H]1N[C@@H](CO)[C@H]1c1ccc(-c2cccnc2)cc1)C(C)=O`, the outcome was “inactive”. In the case of `COCC(=O)N1[C@H](CO)[C@H]2c3ccccc3N(C(=O)c3ccccc3F)C[C@H]21`, the outcome was “inactive”. For `COC(=O)C[C@H]1CC[C@@H]2[C@@H](COc3ccc(NC(=O)Nc4cccc(F)c4)cc3C(=O)N2C)O1`, the outcome was “inactive”.
